Assays:
Test in all cases: HT-SELEX; 20 mM HEPES pH 7, 140 mM KCl, 5 mM NaCl, 1 mM K2HPO4, 2 mM MgSO4, 100 uM EGTA, ZnSO4, 0.1% Tween20; room temperature, 1 h; high values mean tight binding
Conditions in all cases: protein: ivt; tags: eGFP (N-terminal); dsDNA, one strand shown
ZNF721 full-length = ZNF721 full-length (Homo sapiens, UniProt Q8TF20-2 1-923)
Summary of the method: (§1)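 Bead-immobilised tagged transcription factor (full-length or DNA-binding-domain fragment), made in HEK293 lysate or cell-free extract, was incubated with a randomized 40-base DNA library. Binding was for 1 h at room temperature in HEPES/KCl low-stringency buffer with Tween20. After washing and heat elution, bound DNA was PCR-amplified over successive cycles and Illumina-sequenced (~3 million 60 bp reads per sample). Binding signal is a relative k-mer count in selected reads; higher means tighter binding.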

ZNF721 DBD1 = ZNF721 DBD1 (Homo sapiens, UniProt Q8TF20-2 29-461)
Chain of ZNF721 DBD1 (Q8TF20 17-449): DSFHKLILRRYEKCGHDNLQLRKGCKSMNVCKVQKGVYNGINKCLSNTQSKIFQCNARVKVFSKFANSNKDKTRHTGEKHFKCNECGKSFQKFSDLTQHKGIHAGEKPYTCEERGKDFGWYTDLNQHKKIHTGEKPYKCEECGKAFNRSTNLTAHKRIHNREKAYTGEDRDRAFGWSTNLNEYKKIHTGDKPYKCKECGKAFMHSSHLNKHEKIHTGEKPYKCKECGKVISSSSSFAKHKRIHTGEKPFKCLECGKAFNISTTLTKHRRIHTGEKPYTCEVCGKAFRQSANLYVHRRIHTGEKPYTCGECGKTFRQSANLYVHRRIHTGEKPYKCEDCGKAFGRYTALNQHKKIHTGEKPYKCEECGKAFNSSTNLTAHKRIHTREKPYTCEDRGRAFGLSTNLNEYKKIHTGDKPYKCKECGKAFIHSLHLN
Summary of the method: as §1

ZNF721 DBD2 = ZNF721 DBD2 (Homo sapiens, UniProt Q8TF20-2 395-923)
Chain of ZNF721 DBD2 (Q8TF20 383-911): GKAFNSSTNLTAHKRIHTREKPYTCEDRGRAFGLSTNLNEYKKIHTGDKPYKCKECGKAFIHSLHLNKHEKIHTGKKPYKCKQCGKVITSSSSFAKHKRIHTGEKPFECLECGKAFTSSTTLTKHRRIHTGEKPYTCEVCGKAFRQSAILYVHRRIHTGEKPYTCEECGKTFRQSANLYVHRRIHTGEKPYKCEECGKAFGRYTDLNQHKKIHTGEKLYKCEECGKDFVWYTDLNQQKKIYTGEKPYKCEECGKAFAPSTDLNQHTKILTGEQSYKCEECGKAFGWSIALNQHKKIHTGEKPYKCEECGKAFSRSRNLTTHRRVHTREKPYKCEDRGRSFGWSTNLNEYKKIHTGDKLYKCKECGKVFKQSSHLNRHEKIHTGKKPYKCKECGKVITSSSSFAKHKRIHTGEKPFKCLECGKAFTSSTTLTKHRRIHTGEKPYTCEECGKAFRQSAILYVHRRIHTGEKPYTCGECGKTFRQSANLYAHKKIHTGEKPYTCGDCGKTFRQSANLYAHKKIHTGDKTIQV
Summary of the method: as §1

Chain of ZNF721 full-length (Q8TF20 other isoform, or with tags, fused parts or gaps): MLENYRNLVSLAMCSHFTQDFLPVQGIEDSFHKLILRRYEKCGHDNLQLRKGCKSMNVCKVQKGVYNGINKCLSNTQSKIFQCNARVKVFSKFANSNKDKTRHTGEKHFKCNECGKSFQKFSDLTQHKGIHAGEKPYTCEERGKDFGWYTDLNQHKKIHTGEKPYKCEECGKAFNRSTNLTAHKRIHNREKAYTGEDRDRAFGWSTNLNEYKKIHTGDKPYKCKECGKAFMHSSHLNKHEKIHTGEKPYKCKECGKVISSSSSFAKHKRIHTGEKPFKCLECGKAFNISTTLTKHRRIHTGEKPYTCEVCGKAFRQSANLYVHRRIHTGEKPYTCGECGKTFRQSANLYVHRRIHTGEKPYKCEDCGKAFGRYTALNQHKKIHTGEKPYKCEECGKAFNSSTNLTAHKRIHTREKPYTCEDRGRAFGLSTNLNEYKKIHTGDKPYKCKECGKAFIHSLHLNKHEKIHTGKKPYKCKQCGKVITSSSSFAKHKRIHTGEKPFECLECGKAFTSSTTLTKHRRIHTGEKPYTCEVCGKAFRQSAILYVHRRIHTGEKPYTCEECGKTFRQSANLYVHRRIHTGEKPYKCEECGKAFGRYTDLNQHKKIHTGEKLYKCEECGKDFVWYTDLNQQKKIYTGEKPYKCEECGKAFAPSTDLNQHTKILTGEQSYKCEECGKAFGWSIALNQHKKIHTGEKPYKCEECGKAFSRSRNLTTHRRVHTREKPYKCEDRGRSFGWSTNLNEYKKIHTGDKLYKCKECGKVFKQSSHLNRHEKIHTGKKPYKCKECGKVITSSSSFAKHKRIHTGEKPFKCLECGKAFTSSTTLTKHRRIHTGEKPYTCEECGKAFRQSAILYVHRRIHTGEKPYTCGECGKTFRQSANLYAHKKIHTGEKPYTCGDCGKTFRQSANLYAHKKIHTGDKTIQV

Sequence | binding signal (ZNF721 full-length) | binding signal (ZNF721 DBD1) | binding signal (ZNF721 DBD2)
CCCTCCTCCC | 0.179 relative 10-mer count | 0.00927 relative 10-mer count | 0.00479 relative 10-mer count
CCACCACGCC | 0.105 relative 10-mer count | 0.00316 relative 10-mer count | 0.00587 relative 10-mer count
AGGTGGGGTG | 0.114 relative 10-mer count | 0.00532 relative 10-mer count | 0.00288 relative 10-mer count
CCCCCGACCC | 0.181 relative 10-mer count | 0.00587 relative 10-mer count | 0.0018 relative 10-mer count
GCCACCACCC | 0.106 relative 10-mer count | 0.00413 relative 10-mer count | 0.00204 relative 10-mer count
CCACCTACCC | 0.112 relative 10-mer count | 0.00527 relative 10-mer count | 0.00455 relative 10-mer count
CACCACCCAC | 0.206 relative 10-mer count | 0.0105 relative 10-mer count | 0.0119 relative 10-mer count
ACCACCCCGC | 0.104 relative 10-mer count | 0.00358 relative 10-mer count | 0.00252 relative 10-mer count
CCACGTCCCC | 0.11 relative 10-mer count | 0.00376 relative 10-mer count | 0.00252 relative 10-mer count
GCTTTTTTTA | 0.176 relative 10-mer count | 0.0317 relative 10-mer count | 0.0453 relative 10-mer count
CAACCCACCC | 0.171 relative 10-mer count | 0.00532 relative 10-mer count | 0.00623 relative 10-mer count
ACAAAAAAGC | 0.187 relative 10-mer count | 0.0198 relative 10-mer count | 0.0647 relative 10-mer count
CCCACCGACC | 0.127 relative 10-mer count | 0.00394 relative 10-mer count | 0.00455 relative 10-mer count
AGGGGTGGGG | 0.2 relative 10-mer count | 0.00968 relative 10-mer count | 0.00372 relative 10-mer count
ACCCCCCCCA | 0.154 relative 10-mer count | 0.005 relative 10-mer count | 0.00276 relative 10-mer count
CCACCCAACC | 0.151 relative 10-mer count | 0.00674 relative 10-mer count | 0.00551 relative 10-mer count
CCCACCTCCC | 0.339 relative 10-mer count | 0.017 relative 10-mer count | 0.00551 relative 10-mer count
CTCCCCCCTC | 0.108 relative 10-mer count | 0.00605 relative 10-mer count | 0.00336 relative 10-mer count
CCACCTCCCA | 0.127 relative 10-mer count | 0.0061 relative 10-mer count | 0.00384 relative 10-mer count
AGGGTGGTGG | 0.142 relative 10-mer count | 0.00642 relative 10-mer count | 0.00455 relative 10-mer count
CCCTCCGCCC | 0.192 relative 10-mer count | 0.00936 relative 10-mer count | 0.00491 relative 10-mer count
CCCCCCGCAC | 0.115 relative 10-mer count | 0.00372 relative 10-mer count | 0.00348 relative 10-mer count
CCCACACACC | 0.114 relative 10-mer count | 0.00449 relative 10-mer count | 0.00455 relative 10-mer count
CAACCCCCCC | 0.131 relative 10-mer count | 0.00431 relative 10-mer count | 0.00252 relative 10-mer count
CCCCCCGTCC | 0.134 relative 10-mer count | 0.00491 relative 10-mer count | 0.00288 relative 10-mer count
AAGCTATCCC | 0.172 relative 10-mer count | 0.105 relative 10-mer count | 0.0012 relative 10-mer count
CCGCCCCCGC | 0.127 relative 10-mer count | 0.00491 relative 10-mer count | 0.0018 relative 10-mer count
